We go through 34 compounds from PubChem BioAssay (Tox21).

Several values for one entry are separate records, joined by “and”; a condition that tells them apart may be missing. Equal values may be shown once. Activity calls are given as the source filed them. Unless noted, calls follow the shape of the dose curve; as a rule, active = well fitted curve in the direction sought with a large enough effect in the repeat runs; inconclusive = weak or mixed curves; inactive = no such curve, though single readings can be large; an effect the other way counts as inactive or inconclusive.
% is scaled to controls: 0 for no effect and ±100 for the full control effect; potency is read from the fitted curve at half-maximal effect.

The target of the first assay is Estrogen receptor (Homo sapiens) (UniProt P03372). The experiment in a line: qHTS assay to identify small molecule agonists of the estrogen receptor alpha (ER-alpha) signaling pathway (AID 743075; calls by dose curve;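 also: HEK293 GripTite cells with ER-alpha and UAS-driven beta-lactamase reporter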). Conditions: HEK293 ER-alpha-UAS-bla, beta-lactamase FRET ratio, 18 h; series mostly up to 70.1 µM; activation: at the top concentration. A general note: In qHTS, concentration-response curves come from the screen itself.
Sequence of Estrogen receptor (Homo sapiens) (P03372 whole entry, looked up): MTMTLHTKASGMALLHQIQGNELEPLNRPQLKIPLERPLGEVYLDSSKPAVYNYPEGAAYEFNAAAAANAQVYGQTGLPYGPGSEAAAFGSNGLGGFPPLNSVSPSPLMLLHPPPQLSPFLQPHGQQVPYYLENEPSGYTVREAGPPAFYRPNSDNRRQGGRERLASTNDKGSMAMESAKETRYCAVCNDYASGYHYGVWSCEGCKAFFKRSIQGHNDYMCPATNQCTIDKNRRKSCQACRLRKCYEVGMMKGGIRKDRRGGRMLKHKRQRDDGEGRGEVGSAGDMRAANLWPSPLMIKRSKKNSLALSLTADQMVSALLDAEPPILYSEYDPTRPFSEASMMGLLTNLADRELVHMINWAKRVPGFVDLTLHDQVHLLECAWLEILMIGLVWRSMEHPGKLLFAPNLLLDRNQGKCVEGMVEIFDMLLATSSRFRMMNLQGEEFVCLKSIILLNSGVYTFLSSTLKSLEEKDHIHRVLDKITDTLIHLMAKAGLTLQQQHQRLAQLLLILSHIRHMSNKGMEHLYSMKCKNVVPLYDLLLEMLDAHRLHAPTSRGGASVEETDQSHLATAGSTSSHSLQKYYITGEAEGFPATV
As for `CC(COC(=O)c1ccccc1)OC(=O)c1ccccc1` (centres undefined), the “activation” value was 7.67% (inactive).
Same read-out and setting: the figure for `CNC(=S)NN` is 1.13% (inactive).
For the compound `CCCCCCCOC(=O)c1ccc(O)cc1`, the Potency was 55 µM [inconclusive] (active) and 54.9 µM [inconclusive] (active).
On to `O=C(Nc1ccc(Cl)cc1)Nc1ccc(Cl)c(C(F)(F)F)c1`, for which the “activation” value was -2.99% (inactive).
In the case of `O=Cc1ccc(F)cc1`, the “activation” value was -2.6% (inactive).
With `Cc1ccc(N)cc1O`, the “activation” value is 12% (inactive).
On the same count and under the same terms, the figure for `CC1=C(/C=C/C(C)=C/C=C/C(C)=C/C(=O)Nc2ccc(O)cc2)C(C)(C)CCC1` is 3.24% (inactive); for `CCCCCCCCCCCCCOP(=O)(O)O` it is 5.11% (inactive); for `CCC(C)(C)c1cc(O)c(C(C)(C)CC)cc1O` it is -0.249% (inactive).
`CCCCCCCCCCCCCC[n+]1ccccc1`: the “activation” value is -1.55% (inactive).
As for `CC(C)(C)CC(C)(C)c1ccccc1O`, the Potency is 22 µM [inconclusive] (active).
Regarding `Cc1oc(-c2ccccc2)nc1CCOc1ccc(C[C@H](Nc2ccccc2C(=O)c2ccccc2)C(=O)O)cc1`, the “activation” value was -4.75% (inactive).
Same read-out and setting: the figure for `Cc1nc(Nc2ncc(C(=O)Nc3c(C)cccc3Cl)s2)cc(N2CCN(CCO)CC2)n1` is 6.62% (inactive); for `CCCCCCCCCCCCCCNCCO` it is 1.68% (inactive); for `O=C1OC(=O)c2cccc3cccc1c23` it is 1.18% [at 79.1 µM] (inactive).
On to `Cc1cc2c(C(C)C)c(O)c(O)c(C=O)c2c(O)c1-c1c(C)cc2c(C(C)C)c(O)c(O)c(C=O)c2c1O`, for which the “activation” value is 1.69% (inactive).
For the compound `NCCCCCCNCCCCCCN`, the “activation” value was 5.54% (inactive).
As for `S=C(SSSSSSC(=S)N1CCCCC1)N1CCCCC1`, the “activation” value was -2.05% [at 32.9 µM] (inactive).

The target is the same in the next assay. The experiment in a line: qHTS assay to identify small molecule agonists of the estrogen receptor alpha (ER-alpha) signaling pathway using the BG1 cell line (AID 743079). Also: nearly all actives have a fitted effect of over 20% in size. Conditions: BG1Luc4E2 cells, ERE-luciferase agonist, 22 h; activation: at 70.3 µM (top of the series).
For the compound `CCCCCCCOC(=O)c1ccc(O)cc1`, the Potency is 15.4 µM (active) and 19.3 µM (active).
Take `O=Cc1ccc(F)cc1`: the “activation” value is 4.1% (inactive).
Consider `Cc1ccc(N)cc1O`, for which the “activation” value is -7.68% (inactive).
Still for that read-out and setting: the figure for `CCCCCCCCCCCCCOP(=O)(O)O` is 11.5% (inactive); for `CCC(C)(C)c1cc(O)c(C(C)(C)CC)cc1O` it is 16.9% (inactive).
As to `CC(C)(C)CC(C)(C)c1ccccc1O`, the Potency was 1.38 µM (active).
Same read-out and setting: the figure for `CCCCCCCCCCCCCCNCCO` is 0.188 µM (active).
With `O=C1OC(=O)c2cccc3cccc1c23`, the “activation” value is 7.57% [at 95 µM] (inactive).
Take `NCCCCCCNCCCCCCN`: the “activation” value is 14.3% (inactive).
Regarding `Clc1ccc(C(Cn2ccnc2)OCc2c(Cl)cccc2Cl)c(Cl)c1` (centres undefined), the “activation” value was -13.7% [at 32.5 µM] (inactive).
In the case of `S=C(SSSSSSC(=S)N1CCCCC1)N1CCCCC1`, the “activation” value is 12.6% [at 32.5 µM] (inactive).

Test system in the next assay: not listed separately
The experiment in a line: qHTS assay to identify small molecule antagonists of the estrogen receptor alpha (ER-alpha) signaling pathway using the BG1 cell line (AID 743080; calls by dose curve;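 also: BG1 cells stimulated with 17beta-estradiol alongside compound; nearly all actives have a fitted effect of over 25% in size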). Conditions: BG1Luc4E2 ERE-luciferase antagonist mode, luminescence; activity change, negative = inhibition: at 70.3 µM (top of the series). An outline of the steps: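 Luciferase inhibition measured with ONE-Glo after 30 min at RT in BG1Luc4E2 cells given test compounds and 17beta-estradiol for 21.5 h at 37 C; CellTiter-Fluor viability read in the same wells beforehand.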
With `CC(COC(=O)c1ccccc1)OC(=O)c1ccccc1` (centres undefined), the “activity change, negative = inhibition” value is 1.33% (inactive).
On to `O=C(Nc1ccc(Cl)cc1)Nc1ccc(Cl)c(C(F)(F)F)c1`, for which the Potency was 21.1 µM (active).
`O=Cc1ccc(F)cc1`: the “activity change, negative = inhibition” value is 2.56% (inactive).
The same measure, in the same setting: the figure for `Cc1ccc(N)cc1O` is -11.7% (inactive).
As to `CCCCCCCCCCCCCOP(=O)(O)O`, the “activity change, negative = inhibition” value was -0.564% (inactive).
As for `CCC(C)(C)c1cc(O)c(C(C)(C)CC)cc1O`, the activity change, negative = inhibition is 6.54% (active).
Regarding `CCCCCCCCCCCCCC[n+]1ccccc1`, the Potency was 4.86 µM (active).
In the case of `Cc1oc(-c2ccccc2)nc1CCOc1ccc(C[C@H](Nc2ccccc2C(=O)c2ccccc2)C(=O)O)cc1`, the “activity change, negative = inhibition” value is -4.1% (inactive).
Same read-out and setting: with `O=C1OC(=O)c2cccc3cccc1c23` the figure was -7.02% [at 95 µM] (inactive); with `NCCCCCCNCCCCCCN`, 14.6% (inactive).
Take `Clc1ccc(C(Cn2ccnc2)OCc2c(Cl)cccc2Cl)c(Cl)c1` (centres undefined): the “activity change, negative = inhibition” value was -6.6% [at 32.5 µM] (inactive).

Test system in a further assay: not listed separately
The experiment in a line: qHTS assay to identify small molecule antagonists of the estrogen receptor alpha (ER-alpha) signaling pathway using the BG1 cell line - cell viability counter screen (AID 743081).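 Also: compound given together with 17beta-estradiol as the ER stimulus; nearly all actives have a fitted effect of over 45% in size.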 Conditions: BG1Luc4E2 viability, CellTiter-Fluor, 22 h; series mostly up to 70.3 µM; activity change, negative = cytotoxicity: at the top concentration.
With `CC(COC(=O)c1ccccc1)OC(=O)c1ccccc1` (centres undefined), the “activity change, negative = cytotoxicity” value was 7.8% (inactive).
As for `CNC(=S)NN`, the “activity change, negative = cytotoxicity” value was -4.47% (inactive).
Regarding `CCCCCCCOC(=O)c1ccc(O)cc1`, the Potency result is “inactive”.
Turning to `O=C(Nc1ccc(Cl)cc1)Nc1ccc(Cl)c(C(F)(F)F)c1`, the “activity change, negative = cytotoxicity” value was -24% (inactive).
With `O=C1OC(OC(=O)c2cccnc2Nc2cccc(C(F)(F)F)c2)c2ccccc21` (centres undefined), the “activity change, negative = cytotoxicity” value is 3.32% (inactive).
Same read-out and setting: the figure for `CCCCCCCC/C=C\CCCCCCCC(=O)NCc1ccc(O)c(OC)c1` is -10.8% (inactive); for `O=Cc1ccc(F)cc1` it is -8.37% (inactive); for `Cc1ccc(N)cc1O` it is 17.2% (inactive).
Still for that read-out and setting: the figure for `Nc1ncnc2c1ncn2[C@@H]1O[C@H](COP(=O)(O)O)[C@@H](O)[C@H]1O` is -15.3% (inactive); for `C/C=C/C=N/NC(=O)c1ccncc1` it is 3.21% (inactive).
With `CCCCC(CC)COC(=O)c1ccc(O)cc1` (centres undefined), the “activity change, negative = cytotoxicity” value was -19.7% (inactive).
Still for that read-out and setting: with `SCCCCCCCCS` the figure was 1.92% (inactive).
For `CC1=C(/C=C/C(C)=C/C=C/C(C)=C/C(=O)Nc2ccc(O)cc2)C(C)(C)CCC1`, the Potency is 16.8 µM (active) and 62.7 µM (active).
In the case of `CCCCCCCCCCCCCOP(=O)(O)O`, the “activity change, negative = cytotoxicity” value was -0.0116% (inactive).
For `CCC(C)(C)c1cc(O)c(C(C)(C)CC)cc1O`, the “activity change, negative = cytotoxicity” value is -1.23% (inactive).
Regarding `Clc1ccccc1CN1CCc2sccc2C1`, the “activity change, negative = cytotoxicity” value was 11.8% (inactive).
For the compound `O=C(O)CC(=O)O`, the “activity change, negative = cytotoxicity” value was -1.81% (inactive).
On the same count and under the same terms, with `C=C(C)C(=O)OCCC[Si](Cl)(Cl)Cl` the figure was 0.0115% [at 95 µM] (inactive); with `CCCCCCCCCCCCCCNCCO`, -5.24% (inactive).
Turning to `O=C1OC(=O)c2cccc3cccc1c23`, the “activity change, negative = cytotoxicity” value is -5.22% [at 95 µM] (inactive).
The same measure, in the same setting: with `c1cc2c3c(c1)ccc1cccc(c13)C2` the figure was -14% [at 95 µM] (inactive); with `Cc1cccc(C)c1NC(=O)CN1CCN(CCCC(c2ccc(F)cc2)c2ccc(F)cc2)CC1`, -16.7% [at 32.5 µM] (inactive); with `CCCCCCCCCC(=O)N(C)C`, 2.46% [at 95 µM] (inactive).
The same measure, in the same setting: the figure for `CSc1c(Cl)c(Cl)c(Cl)c(Cl)c1Cl` is -1.12% (inactive).
In the case of `C[C@H]1O[C@@H](O[C@H]2[C@@H](O)C[C@H](O[C@H]3[C@@H](O)C[C@H](O[C@H]4CC[C@@]5(C)[C@H](CC[C@@H]6[C@@H]5C[C@@H](O)[C@]5(C)[C@@H](C7=CC(=O)OC7)CC[C@]65O)C4)O[C@@H]3C)O[C@@H]2C)C[C@H](O)[C@@H]1O`, the Potency result is “inactive”.
For the compound `NCCCCCCNCCCCCCN`, the “activity change, negative = cytotoxicity” value is -3.11% (inactive).
Turning to `Clc1ccc(C(Cn2ccnc2)OCc2c(Cl)cccc2Cl)c(Cl)c1` (centres undefined), the “activity change, negative = cytotoxicity” value was -0.58% [at 32.5 µM] (inactive).
In the case of `S=C(SSSSSSC(=S)N1CCCCC1)N1CCCCC1`, the “activity change, negative = cytotoxicity” value was -9.87% [at 32.5 µM] (inactive).
Turning to `Oc1ccc(-c2ccc(O)cc2)cc1`, the “activity change, negative = cytotoxicity” value is 11.8% [at 95 µM] (inactive).
